Columns and labels:
Test in all cases: thermal shift delta Tm vs DMSO control; higher = stronger stabilization (binding)
Conditions in all cases: 12.5 µM; protein concentration 2 µM
LOC_OS02G45750-cb003 = system: LOC_OS02G45750-cb003
Summary of the method: (§1)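 The melting temperature shift given here is a triplicate mean, measured against protein that received only DMSO. Melting temperatures came from Boltzmann fits of differential scanning fluorimetry data on E. coli-expressed, purified rice kinase domain constructs. Each 19.5 μl well contained 2 μM kinase, 100 mM potassium phosphate pH 7.5, 150 mM NaCl, 10% glycerol, 5 × SYPRO Orange and compound in DMSO. Plates were scanned from 25°C to 95°C at 0.05°C/s.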

LOC_OS02G54510-cb004 = system: LOC_OS02G54510-cb004
Summary of the method: as §1

LOC_OS03G04050-cb001 = system: LOC_OS03G04050-cb001
Summary of the method: as §1

LOC_OS03G12390-cb001 = system: LOC_OS03G12390-cb001
Summary of the method: as §1

LOC_OS03G27990-cb004 = system: LOC_OS03G27990-cb004
Summary of the method: as §1

LOC_OS03G50450-cb001 = system: LOC_OS03G50450-cb001
Summary of the method: as §1

LOC_OS03G50810-cb003 = system: LOC_OS03G50810-cb003
Summary of the method: as §1

LOC_OS04G35114-cb001 = system: LOC_OS04G35114-cb001
Summary of the method: as §1

LOC_OS04G38480-cb003 = system: T1, LOC_OS04G38480-cb003
T1 sequence (whole entry): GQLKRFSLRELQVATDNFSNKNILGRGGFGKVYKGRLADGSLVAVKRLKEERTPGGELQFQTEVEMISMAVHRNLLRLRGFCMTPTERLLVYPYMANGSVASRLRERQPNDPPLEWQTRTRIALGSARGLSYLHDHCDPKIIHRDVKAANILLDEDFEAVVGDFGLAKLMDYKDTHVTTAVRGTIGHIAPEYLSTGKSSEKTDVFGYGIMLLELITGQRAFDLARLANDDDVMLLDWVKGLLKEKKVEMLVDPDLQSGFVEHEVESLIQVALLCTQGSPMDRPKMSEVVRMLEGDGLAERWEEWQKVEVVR
Summary of the method: as §1

LOC_OS04G41100-cb001 = system: T2, LOC_OS04G41100-cb001
T2 sequence (whole entry): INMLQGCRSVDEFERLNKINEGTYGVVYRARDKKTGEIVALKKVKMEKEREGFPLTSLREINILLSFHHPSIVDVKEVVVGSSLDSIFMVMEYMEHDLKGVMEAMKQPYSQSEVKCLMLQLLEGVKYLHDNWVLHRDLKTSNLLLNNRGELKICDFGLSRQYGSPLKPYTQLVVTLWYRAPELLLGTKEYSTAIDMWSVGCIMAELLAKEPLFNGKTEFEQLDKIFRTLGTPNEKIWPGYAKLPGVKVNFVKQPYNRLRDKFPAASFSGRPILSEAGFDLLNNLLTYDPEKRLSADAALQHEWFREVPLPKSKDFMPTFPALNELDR
Summary of the method: as §1

LOC_OS04G57630-cb004 = system: LOC_OS04G57630-cb004
Summary of the method: as §1

LOC_OS05G07850-cb002 = system: LOC_OS05G07850-cb002
Summary of the method: as §1

LOC_OS05G16824-cb004 = system: LOC_OS05G16824-cb004
Summary of the method: as §1

LOC_OS05G28520-cb001 = system: LOC_OS05G28520-cb001
Summary of the method: as §1

LOC_OS05G30820-cb001 = system: LOC_OS05G30820-cb001
Summary of the method: as §1

LOC_OS05G43570-cb004 = system: LOC_OS05G43570-cb004
Summary of the method: as §1

LOC_OS06G16330-cb003 = system: LOC_OS06G16330-cb003
Summary of the method: as §1

LOC_OS06G22820-cb001 = system: T3, LOC_OS06G22820-cb001
T3 sequence (whole entry): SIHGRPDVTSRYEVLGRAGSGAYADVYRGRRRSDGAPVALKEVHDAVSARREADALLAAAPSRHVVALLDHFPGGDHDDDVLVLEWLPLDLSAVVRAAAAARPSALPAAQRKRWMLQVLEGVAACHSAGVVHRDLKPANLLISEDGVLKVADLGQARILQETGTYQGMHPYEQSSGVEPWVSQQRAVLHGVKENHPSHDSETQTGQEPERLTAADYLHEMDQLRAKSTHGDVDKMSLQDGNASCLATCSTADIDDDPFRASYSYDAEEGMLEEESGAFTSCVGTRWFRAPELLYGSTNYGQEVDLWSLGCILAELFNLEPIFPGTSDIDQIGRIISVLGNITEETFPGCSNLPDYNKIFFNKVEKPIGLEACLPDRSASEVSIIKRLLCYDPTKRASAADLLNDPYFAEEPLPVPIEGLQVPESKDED
Summary of the method: as §1

LOC_OS07G06570-cb004 = system: LOC_OS07G06570-cb004
Summary of the method: as §1

LOC_OS07G07230-cb001 = system: LOC_OS07G07230-cb001
Summary of the method: as §1

Sequence of LOC_OS06G16330-cb003 (as listed by the source): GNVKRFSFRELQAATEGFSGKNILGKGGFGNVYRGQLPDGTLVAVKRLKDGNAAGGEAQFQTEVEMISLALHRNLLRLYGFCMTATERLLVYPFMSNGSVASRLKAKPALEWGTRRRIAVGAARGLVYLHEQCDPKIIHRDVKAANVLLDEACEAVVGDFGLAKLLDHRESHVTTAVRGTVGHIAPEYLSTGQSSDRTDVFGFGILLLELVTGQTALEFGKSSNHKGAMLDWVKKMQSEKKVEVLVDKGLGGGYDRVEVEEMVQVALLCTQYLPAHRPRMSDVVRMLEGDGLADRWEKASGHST

| Structure (SMILES) | thermal shift delta Tm (LOC_OS02G45750-cb003) | thermal shift delta Tm (LOC_OS02G54510-cb004) | thermal shift delta Tm (LOC_OS03G04050-cb001) | thermal shift delta Tm (LOC_OS03G12390-cb001) | thermal shift delta Tm (LOC_OS03G27990-cb004) | thermal shift delta Tm (LOC_OS03G50450-cb001) | thermal shift delta Tm (LOC_OS03G50810-cb003) | thermal shift delta Tm (LOC_OS04G35114-cb001) | thermal shift delta Tm (LOC_OS04G38480-cb003) | thermal shift delta Tm (LOC_OS04G41100-cb001) | thermal shift delta Tm (LOC_OS04G57630-cb004) | thermal shift delta Tm (LOC_OS05G07850-cb002) | thermal shift delta Tm (LOC_OS05G16824-cb004) | thermal shift delta Tm (LOC_OS05G28520-cb001) | thermal shift delta Tm (LOC_OS05G30820-cb001) | thermal shift delta Tm (LOC_OS05G43570-cb004) | thermal shift delta Tm (LOC_OS06G16330-cb003) | thermal shift delta Tm (LOC_OS06G22820-cb001) | thermal shift delta Tm (LOC_OS07G06570-cb004) | thermal shift delta Tm (LOC_OS07G07230-cb001) |
| --- | --- | --- | --- | --- | --- | --- | --- | --- | --- | --- | --- | --- | --- | --- | --- | --- | --- | --- | --- | --- |
| Cc1c[nH]c2nc(Nc3ccc(N4CCN(C)CC4)c(F)c3)nc(-c3cccc(CC#N)c3)c12 | 11.6 °C | 3.94 °C | 0.91 °C | 13 °C | 8.79 °C | 8.2 °C | 9.84 °C | 12.4 °C | 6.06 °C | 1.61 °C | 4.89 °C | 15 °C | 12.3 °C | 3.05 °C | 0.83 °C | 1.16 °C | 17.6 °C | -0.11 °C | 2.22 °C | 0.57 °C |
| Nc1cccc(-c2cc3c(Oc4cccc(O)c4)ncnc3[nH]2)c1 | 5.52 °C | 1.7 °C | 0.45 °C | 5.94 °C | 3.84 °C | 0.38 °C | 1.5 °C | 4.56 °C | 2.16 °C | 1.12 °C | 1.21 °C | 11.1 °C | 5.59 °C | 0.57 °C | 1.14 °C | 0.77 °C | 4.75 °C | 0.88 °C | 1.36 °C | -0.21 °C |
| CNS(=O)(=O)Nc1nccc(Cc2c(C)c3ccc(Oc4ncccn4)cc3oc2=O)c1F | 0.52 °C | -0.03 °C | 0.37 °C | 0.7 °C | 0.15 °C | 0.4 °C | 0.57 °C | -0.07 °C | 0.35 °C | 0.2 °C | 0.3 °C | 0.16 °C | -1.72 °C | 0.32 °C | 0.47 °C | 0.49 °C | 0.47 °C | 0.62 °C | 1.63 °C | 0.51 °C |
| COc1cc2ncnc(Nc3ccc(Oc4ccccc4)cc3C)c2cc1OC | 1.39 °C | 0.53 °C | 0.35 °C | -0.19 °C | 0.39 °C | 0.77 °C | 0.51 °C | 4.14 °C | 1.19 °C | -0.13 °C | 0.31 °C | 8.78 °C | -9.65 °C | 0.23 °C | 0.05 °C | -0.01 °C | 2.86 °C | 0.95 °C | 1.5 °C | 0.54 °C |
| c1ccc(-c2[nH]ncc2-c2ccnc3ccccc23)nc1 | 0.48 °C | 0.4 °C | 0.67 °C | 0.41 °C | 0.25 °C | 0.76 °C | 0.28 °C | 0.25 °C | 2.34 °C | 0.99 °C | 0.26 °C | 3.02 °C | 0.42 °C | 0.19 °C | 0.24 °C | 0.65 °C | -2.93 °C | 0.08 °C | 0.81 °C | 0.53 °C |
| Cc1nc(NC(=O)N2CCC[C@H]2C(N)=O)sc1-c1ccnc(C(C)(C)C(F)(F)F)c1 [Alpelisib (BYL719)] | -0.52 °C | 0.02 °C | 0.28 °C | 0.2 °C | 0.55 °C | 0.38 °C | 0.21 °C | 1.56 °C | 0.94 °C | 0.49 °C | -0.02 °C | 7.19 °C | -1.37 °C | 0.17 °C | 0.38 °C | 0.29 °C | 0.44 °C | 0.57 °C | 1.48 °C | 0.13 °C |
| CCc1cccc(CC)c1NC(=O)N1Cc2[nH]nc(NC(=O)c3ccc(N4CCN(C)CC4)cc3)c2C1 | 2.47 °C | 0.46 °C | 0.29 °C | 4.75 °C | 0.09 °C | 0.27 °C | 2.53 °C | 4.67 °C | 0.61 °C | 0.62 °C | 0.89 °C | 5.74 °C | 1.16 °C | 0.11 °C | 0.78 °C | 0.47 °C | 2.93 °C | 1.47 °C | 1.26 °C | 0.12 °C |
| Cc1cn(-c2cc(NC(=O)c3ccc(C)c(Nc4nccc(-c5cnccn5)n4)c3)cc(C(F)(F)F)c2)cn1 [Radotinib] | 0.73 °C | 1.99 °C | 0.36 °C | 0.26 °C | 0.23 °C | -0.11 °C | 0.14 °C | 0.13 °C | 1.4 °C | 0.41 °C | 0.16 °C | -1.11 °C | 0.06 °C | 0.56 °C | 0.41 °C | 0.62 °C | -0.09 °C | 0.69 °C | 1.06 °C | 0.23 °C |
| CCCS(=O)(=O)Nc1ccc(F)c(C(=O)c2c[nH]c3ncc(Cl)cc23)c1F | 1.97 °C | 1.14 °C | 0.77 °C | 0.99 °C | 0.46 °C | 0.97 °C | 0.43 °C | 1.85 °C | 0.12 °C | 0.83 °C | 0.51 °C | 5.57 °C | 2.36 °C | 1.71 °C | 0.75 °C | 0.29 °C | 1.64 °C | 0.42 °C | 0.7 °C | -0.02 °C |
| Cc1c(CN2CCN(C(=O)[C@H](C)O)CC2)sc2c(N3CCOCC3)nc(-c3cnc(N)nc3)nc12 [Apitolisib (GDC-0980, RG7422)] | 0.62 °C | 0.4 °C | 0.32 °C | 0.75 °C | 0.18 °C | 1.38 °C | 0.78 °C | 0.55 °C | 1.12 °C | 0.47 °C | 0.67 °C | 2.89 °C | 1.9 °C | 0.57 °C | 0.58 °C | 1.24 °C | 0.88 °C | 0.56 °C | 0.61 °C | -0.1 °C |
| C=CC(=O)Nc1cccc(Oc2nc(Nc3ccc(N4CCN(C)CC4)cc3)nc3ccsc23)c1 | 1.44 °C | 0.64 °C | 0.99 °C | 1.24 °C | 1.38 °C | 1.3 °C | 1.96 °C | 2.13 °C | 2.26 °C | 0.71 °C | 1.01 °C | 8.37 °C | 2.38 °C | 2.64 °C | 1.14 °C | 1.26 °C | 3.14 °C | 0.83 °C | 2.96 °C | 1.41 °C |
| Cc1[nH]nc2ccc(-c3cncc(OC[C@@H](N)Cc4ccccc4)c3)cc12 | 2.29 °C | 0.14 °C | 0.35 °C | 3.08 °C | 0.34 °C | 0.59 °C | 1.41 °C | 1.06 °C | 0.62 °C | 1.9 °C | 0.79 °C | 6.97 °C | 1.39 °C | 0.6 °C | 0.56 °C | 1.24 °C | 0.93 °C | 0.49 °C | 0.93 °C | 0 °C |
| Cc1cc(N2CCOCC2)cc2[nH]c(-c3c(NC[C@@H](O)c4cccc(Cl)c4)cc[nH]c3=O)nc12 | 3.33 °C | 2.85 °C | 0.49 °C | 5.81 °C | 1.27 °C | 4.61 °C | 3.54 °C | 4.79 °C | -0.48 °C | 0.77 °C | -0.02 °C | 9.39 °C | 5.37 °C | 1.06 °C | 0.82 °C | 0.65 °C | 4.87 °C | 0.56 °C | -0.16 °C | 0.74 °C |
